From PubChem BioAssay
Several values for one entry are separate records, joined by “and”; a condition that tells them apart may be missing. Equal values may be shown once. Activity calls are given as the source filed them.

Experiments:
[1] = compounds binding Alexa647 anti-His antibody – biochemical, small-molecule microarray, 635 nm fluorescence, artefact control for SMM control protein annotation, primary screen (AID 1128); conditions: higher = more signal;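 further: score merges feature fluorescence with signal-to-noise for each printed compound spot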
[2] = system: Human papillomavirus type 1a E7 protein (residues 1-88); assay: HPV1a E7 small-molecule binders, primary screen, biochemical, small-molecule microarray, residues 1-88, 635 nm (AID 1129); conditions: small-molecule microarray binding, fluorescence 635 nm; higher = more signal
[3] = target: Focal adhesion kinase 1 (Homo sapiens) (UniProt Q05397); assay: PTK2 protein binding on printed compound slides – biochemical, small-molecule microarray, 635/667 nm fluorescence, BSA, DTT, primary screen (AID 1130); conditions: 635 nm fluorescence, higher = more signal;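 further: composite of spot emission at 667 nm and signal to noise over triplicate slides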
Focal adhesion kinase 1 (Homo sapiens), sequence (Q05397 whole entry, looked up): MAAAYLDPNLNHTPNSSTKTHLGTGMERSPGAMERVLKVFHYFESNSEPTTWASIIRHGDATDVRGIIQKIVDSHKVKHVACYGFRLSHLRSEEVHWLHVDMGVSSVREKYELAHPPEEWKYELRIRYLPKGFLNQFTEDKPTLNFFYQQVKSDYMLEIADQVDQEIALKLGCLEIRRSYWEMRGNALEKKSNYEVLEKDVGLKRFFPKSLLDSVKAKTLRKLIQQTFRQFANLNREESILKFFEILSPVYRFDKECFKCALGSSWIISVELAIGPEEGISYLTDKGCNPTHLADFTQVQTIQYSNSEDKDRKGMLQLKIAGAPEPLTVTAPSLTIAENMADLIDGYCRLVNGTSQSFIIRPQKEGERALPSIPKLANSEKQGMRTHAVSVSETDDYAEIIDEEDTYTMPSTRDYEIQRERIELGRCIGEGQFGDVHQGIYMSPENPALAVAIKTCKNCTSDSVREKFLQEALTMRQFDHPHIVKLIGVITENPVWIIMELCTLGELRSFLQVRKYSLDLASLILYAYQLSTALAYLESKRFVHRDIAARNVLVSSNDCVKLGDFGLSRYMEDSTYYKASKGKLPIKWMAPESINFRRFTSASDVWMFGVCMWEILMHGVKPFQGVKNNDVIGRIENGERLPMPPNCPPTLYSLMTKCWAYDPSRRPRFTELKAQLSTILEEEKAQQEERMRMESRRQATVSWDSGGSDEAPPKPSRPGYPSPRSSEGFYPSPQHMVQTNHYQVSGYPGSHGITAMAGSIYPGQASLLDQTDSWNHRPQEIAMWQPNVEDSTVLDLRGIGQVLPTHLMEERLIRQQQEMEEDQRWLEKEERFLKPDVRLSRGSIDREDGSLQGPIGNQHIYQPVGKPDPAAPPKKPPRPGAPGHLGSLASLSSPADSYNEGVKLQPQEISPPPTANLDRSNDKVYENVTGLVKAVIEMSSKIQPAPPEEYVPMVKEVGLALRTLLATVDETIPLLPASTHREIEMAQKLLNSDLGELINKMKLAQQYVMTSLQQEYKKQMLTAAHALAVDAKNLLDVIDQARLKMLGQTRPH

[4] = system: Fibrinogen (Alexa647-labelled); assay: Alexa647-fibrinogen binding to printed small molecules – biochemical, small-molecule microarray, 635/667 nm fluorescence, artefact control for SMM control-protein annotation, profiling panel (AID 1131); conditions: fibrinogen-A647 binding fluorescence, higher = more signal;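 further: z-score merges 667 nm fluorescence with per-spot signal-to-noise over triplicate slides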
[5] = target: Follistatin (Homo sapiens) (UniProt P19883); assay: FST protein binding to printed compounds – biochemical, small-molecule microarray, 635/667 nm fluorescence, primary screen (AID 1132); conditions: 635 nm fluorescence, higher = more signal
Follistatin (Homo sapiens), sequence (P19883 whole entry, looked up): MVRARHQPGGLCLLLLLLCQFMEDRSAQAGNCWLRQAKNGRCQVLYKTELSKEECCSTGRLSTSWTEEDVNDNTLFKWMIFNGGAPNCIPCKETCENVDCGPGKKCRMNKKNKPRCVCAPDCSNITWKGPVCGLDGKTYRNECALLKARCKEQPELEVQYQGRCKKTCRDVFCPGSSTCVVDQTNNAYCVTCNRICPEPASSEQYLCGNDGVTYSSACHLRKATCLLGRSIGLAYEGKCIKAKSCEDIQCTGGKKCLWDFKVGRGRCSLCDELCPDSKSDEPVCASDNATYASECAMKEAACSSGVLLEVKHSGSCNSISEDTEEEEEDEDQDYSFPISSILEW

[6] = target: Fibroblast growth factor 2 (Homo sapiens) (UniProt P09038); assay: basic fibroblast growth factor binding to printed compounds – biochemical, small-molecule microarray, 635/667 nm fluorescence, primary screen (AID 1133); conditions: FGF2, fluorescence 635/667, higher = more signal
Fibroblast growth factor 2 (Homo sapiens), sequence (P09038 whole entry, looked up): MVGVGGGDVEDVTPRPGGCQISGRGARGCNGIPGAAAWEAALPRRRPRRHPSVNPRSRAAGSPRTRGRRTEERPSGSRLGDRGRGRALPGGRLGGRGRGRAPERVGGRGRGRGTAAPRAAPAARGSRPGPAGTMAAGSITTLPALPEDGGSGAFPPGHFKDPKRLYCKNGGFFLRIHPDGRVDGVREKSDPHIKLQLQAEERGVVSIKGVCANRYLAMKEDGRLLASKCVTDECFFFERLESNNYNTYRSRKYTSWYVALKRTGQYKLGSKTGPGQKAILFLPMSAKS

[7] = JC-1 mitochondrial potential readout, lung cancer cells – cell-based, A549, JC-1 fluorescence, basal, 24 h, 100 nL, profiling panel (AID 1138); conditions: higher = more signal;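 further: A549 lung adenocarcinoma cells under basal conditions with no added stimulus; test concentration not given here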
Lefty1 = Lefty1 protein binding to printed compounds – biochemical, small-molecule microarray, 635/667 nm fluorescence, primary screen (AID 1139); conditions: fluorescence 635/667, higher = more signal
[8] = system: wheat germ agglutinin (Triticum aestivum), Alexa647-labelled; assay: Alexa647-WGA lectin binding to printed small molecules – biochemical, small-molecule microarray, 635/667 nm fluorescence, artefact control for SMM control-protein annotation, profiling panel (AID 1140); conditions: WGA-A647 binding, 635 nm fluorescence, higher = more signal;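 further: score merges 667 nm feature emission with signal to noise over triplicate slides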
[9] = target: Luciferin 4-monooxygenase (Photinus pyralis) (UniProt P08659); assay: inhibition of purified Photinus pyralis luciferase – biochemical, luminescence, purified enzyme, 2006 set, primary screen (AID 1141); conditions: purified firefly luciferase, SteadyGlo luminescence, 30 min; higher = more signal, called active from +8 up or from −8 down;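 further: cell-free assay with purified firefly luciferase at 100 ng per well in PBS; test concentration not given here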
Luciferin 4-monooxygenase (Photinus pyralis), sequence (P08659 whole entry, looked up): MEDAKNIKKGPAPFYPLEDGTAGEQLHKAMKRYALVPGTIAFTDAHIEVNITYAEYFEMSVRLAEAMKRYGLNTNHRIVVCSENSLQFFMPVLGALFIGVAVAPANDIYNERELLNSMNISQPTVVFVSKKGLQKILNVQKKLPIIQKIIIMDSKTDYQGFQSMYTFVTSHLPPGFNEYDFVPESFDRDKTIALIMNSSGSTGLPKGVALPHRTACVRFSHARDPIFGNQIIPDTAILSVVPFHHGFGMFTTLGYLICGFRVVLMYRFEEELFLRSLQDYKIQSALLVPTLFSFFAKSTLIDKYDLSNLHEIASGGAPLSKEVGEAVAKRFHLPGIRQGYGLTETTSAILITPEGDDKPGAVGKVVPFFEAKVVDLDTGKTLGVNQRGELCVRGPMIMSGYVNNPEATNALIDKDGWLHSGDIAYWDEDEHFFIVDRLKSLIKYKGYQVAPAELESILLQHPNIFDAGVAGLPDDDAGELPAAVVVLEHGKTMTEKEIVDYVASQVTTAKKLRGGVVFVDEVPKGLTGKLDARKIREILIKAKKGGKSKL

Structure (SMILES)	composite z-score [1]	composite z-score [2]	composite z-score [3]	composite z-score [4]	composite z-score [5]	composite z-score [6]	z-score [7]	composite z-score (Lefty1)	composite z-score [8]	z-score [9]
CCOC(=O)C[C@H]1[C@H](OC(=O)c2ccccc2-c2ccccc2)[C@@H](NC(=O)Cc2ccc(OC)cc2)c2cc(OCCCO)ccc2N1C(=O)c1ccc2ccccc2n1	0.206 and -0.185	0.24 and 0.622	-0.0875 and 0.194	0.524 and 0.464	0.392 and 0.546	0.714 and 0.119	3.49 and 0.601	0.0614 and 1.07	0.172 and 0.238	-0.391 (inactive) and -0.85 (inactive)
Cc1ccc(S(=O)(=O)N[C@H]2COC(=O)[C@@H](Cc3ccccc3)NC(=O)[C@@H](C)COC(=O)CC=C[C@@H]2C)cc1	-0.619 and 1.81	-0.95 and -0.164	-0.282 and 0.116	-0.747 and -0.0169	1.18 and 0.825	0.575 and 0.462	0.636 and -1.01	0.678 and 0.882	-0.892 and -0.0489	-0.287 (inactive) and -0.431 (inactive)
COc1ccc(COC(=O)NN=C2C[C@@H](O)[C@@H](O)[C@@H]3[C@@H]4C(=O)N(C(C)(C)C)C(=O)[C@@H]4CC[C@H]23)cc1	1.34	0.797	0.0704	0.816	0.126	0.699	0.453	0.281	0.0873	-1.08 (inactive)
COC(=O)C1=C2N(Cc3ccccc3)C(C)=C(C(=O)OC)[C@@H](c3ccccc3)N2C(=O)[C@](O)(C(=O)OC)C1	0.0444 and -0.657	0.644 and 0.0112	0.268 and -0.172	0.985 and 0.0539	0.419 and 0.587	1.71 and 0.858	0.218 and 0.136	0.911 and 0.508	0.526 and -0.342	-0.0132 (inactive) and 0.18 (inactive)
C=CCN1C(=O)[C@]2(O[C@H](CCn3cc(CCO)nn3)[C@@H]([Si](C)(C)c3ccc(OC)cc3)[C@@H]2C)c2cc(N3C(=O)c4cccc5cccc3c45)ccc21	0.783 and 1.59	1.14 and 1.08	0.216 and 0.369	0.57 and 0.583	0.687 and 0.0673	0.296 and 0.381	-1.09 and -0.743	0.794 and 0.721	0.532 and 0.53	-0.511 (inactive) and 0.185 (inactive)
C#CCCCON=C1C[C@@H](O)[C@@H](O)[C@@H]2[C@@H]3C(=O)N(C4CCCCC4)C(=O)[C@@H]3CC[C@H]12	1.31	1.1	0.498	0.962	-0.0195	0.0951	0.83	0.112	0.698	-1.01 (inactive)
C=C[C@@H](C)[C@@H](O)c1ccc(O)c2ccccc12	-0.46 and 0.408	-1.07 and -0.498	-0.221 and -0.422	-1.54 and 0.509	0.105 and 0.431	-0.162 and -0.329	0.287 and -0.728	-0.863 and -0.286	-1.19 and 0.506	-1.48 (inactive) and -0.181 (inactive)
CCOC(=O)NN=C1C[C@@H](O)[C@@H](O)[C@@H]2[C@@H]3C(=O)N(Cc4ccc5c(c4)OCO5)C(=O)[C@@H]3CC[C@@H]12	0.0648	0.449	-0.0156	0.669	0.0164	0.197	1.06	0.225	0.626	0.556 (inactive)
C=CCN(Cc1ccccc1)C(=O)C1N(c2c(Cl)cccc2CO)C(=O)C2C(C(=O)O)C3C=CC21O3 (stereo not given)	-1.57 and -1.25	-2.28 and -0.762	-1.12 and -0.942	-1.61 and -1.28	-2.48 and -2.78	-1.21 and -1.62	1.29 and -0.936	-3.16 and -3	-1.9 and -1.22	-1.28 (inactive) and 1.17 (inactive)
CCOC(=O)[C@H](Cc1ccccc1)NC(=O)CCC1CC(OC(=O)NCc2cccc3ccccc23)CC2(CCCC(COC(=O)NCCCN3CCCC3=O)O2)O1 (stereo not given in full)	0.903	1.05	0.222	0.951	0.625	0.467	1.21	0.539	0.0826	0.782 (inactive)
C=CCN(CCCCC)C(=O)C1N(CCOCCO)C(=O)C2C(C(=O)O)C3C=CC21O3 (stereo not given)	-0.749 and -1.54	-1.08 and -0.838	-0.527 and -1.09	-1.97 and -0.97	-0.98 and -2.75	-2.29 and -2.04	0.586 and -0.536	-1.41 and -1.91	-1.19 and -2.06	0.171 (inactive) and 0.472 (inactive)
C=CCN(C(=O)C1N(c2c(Cl)cccc2CO)C(=O)C2C(C(=O)O)C3C=CC21O3)c1ccc(OC)cc1 (stereo not given)	0.0132 and -1.11	-0.52 and -1.47	-0.542 and -1.13	-0.79 and -1.58	-1.08 and -1.26	-1.37 and -1.76	-1.09 and 1.22	-2.14 and -2.24	0.174 and -1.28	1.4 (inactive) and -1.32 (inactive)
CC(C)N1CC=CC23O[C@@H]4C=CCCOC(=O)C4[C@H]2C(=O)N(C(C)CO)[C@@H]3C1=O (stereo not given in full)	0.412 and -0.876	-0.149 and -1.45	-0.214 and -0.327	-0.367 and -0.617	-1.72 and -1.22	-1.55 and -0.107	0.615 and 0.4	-0.674 and -1.22	-0.759 and -1.45	-0.509 (inactive) and -0.916 (inactive)
CO[C@@H]1COC(=O)CC=C[C@H](C)COC(=O)[C@H](C)NC(=O)CC=C[C@H]1C	0.401	-0.375	-0.0308	-0.607	1.11	1.72	0.521	1.03	-0.587	-0.394 (inactive)
CCOC(=O)CCN1C(=O)[C@H]2[C@H]3[C@H](O)[C@H](O)CC(=NNC(=O)OCC)[C@@H]3CC[C@H]2C1=O	-0.23	0.364	0.366	0.384	-0.124	0.447	0.167	-0.0407	-0.368	0.406 (inactive)
CC(C)OC(=O)C=C1C[C@@H](c2cccc(C(F)(F)F)c2)O[C@@H](c2cccc(C(F)(F)F)c2)O1	0.143 and 0.877	1.17 and 0.699	0.805 and 0.224	0.795 and 0.302	-0.618 and -1.57	-0.496 and -0.841	1.52 and 2.59	-0.392 and -0.925	0.627 and 0.443	-0.864 (inactive) and 0.747 (inactive)
CC(C)=NOCc1ccc(-c2cn([C@@H]3COC[C@H]3O)nn2)cc1	1.03	0.245	-0.115	-0.4	0.218	0.299	0.11	0.402	-0.132	-1.12 (inactive)
CCOC(=O)[C@@H]1CC2O[C@]23C[C@@H]1C(=O)N1CCC[C@@H]1[C@H]3O[Si](C)(C)C(C)(C)C (stereo not given in full)	-0.423 and -0.146	-0.853 and 0.0436	0.623 and 0.0915	-0.607 and -0.0382	-0.568 and 0.342	0.0471 and 1.14	-0.944 and -0.261	-0.0485 and 0.69	-0.616 and -0.276	0.316 (inactive) and 0.32 (inactive)
C=CCN(C(=O)C1N(CCOCCO)C(=O)C2C(C(=O)O)C3C=CC21O3)c1ccc(OC)cc1 (stereo not given)	-0.576 and -1.3	-1.57 and -1.78	0.748 and -0.878	-1.13 and -2.1	-2.1 and -2.52	-0.792 and -1.54	0.154 and 0.454	-2.56 and -2.64	-0.937 and -1.41	-0.505 (inactive) and -0.392 (inactive)
